Laboratory results published in ChEMBL document CHEMBL3988442, “University of Dundee, Small-Polar-MMV Screening Library” (2021).
Out of some 85,000 compounds screened, about 440 (0.52%) showed an effect of 50% or more. The full list was thinned out, with strong results kept by preference.

Test: In vitro enzyme assay to detect hydrolysis of chlorophenol red-beta-D-[…] directly proportional to the number of Toxoplasma stably expressing beta-galactosidase
Type: functional, organism-based, Toxoplasma gondii
Set-up: scale not given: in the data most compounds retested in dose-response had high values

| Compound | Percent Effect (50 µM) [%] | Percent Effect (10 µM) [%] |
| --- | --- | --- |
| N#CCC(=O)Nc1ccccc1I | 0.5556 | – |
| CCC(OC)c1n[nH]c(=O)n1Cc1cccc(OC)c1 (configuration not stated) | -6.855 | – |
| CN(C)c1ncccc1N | 1.469 | – |
| Cc1[nH]/c(=N\C(=O)c2csc(NC3CCCC3)n2)sc1C | – | 89.34 |
| CNCC1CCS(=O)(=O)C1 (configuration not stated) | 7.416 | – |
| CC(C)CCC(=O)N1CCC(C)(CO)C1 (configuration not stated) | 58.28 | – |
| Cc1noc(CN(C)Cc2cncn2C(C)C)n1 | -12.13 | – |
| COC(C(=O)NC1(C)CCOCC1)c1ccccc1 (configuration not stated) | -2.025 | – |
| Cc1cc(CN2CCOC(Cn3nc(C)cc3C)C2)on1 (configuration not stated) | – | -42.92 |
| O=C(CC1C=CCC1)NCc1ccccn1 (configuration not stated) | -4.879 | – |
| CC(=O)Nc1ccccc1CN | -1.882 | – |
| NCC(=O)Nc1cc(C(F)(F)F)c[nH]c1=O | -2.166 | – |
| O=S(=O)(c1ccc2c(c1)OCCO2)N1CCCNCC1 | 3.594 | – |
| CCc1cnc(CNC(=O)NCc2cnn(C)c2)s1 | -4.497 | – |
| c1ccc(N2CCCC2)nc1 | -4.186 | – |
| Cc1cc(C(=O)N(C)Cc2cccs2)nc(N2CCOCC2)n1 | – | -10.44 |
| Cc1ccc(C(=O)Nc2nc(C)no2)cc1 | – | 2.71 |
| CCCOC(C)C(=O)NCCc1noc(CO)n1 (configuration not stated) | -15.52 | – |
| COC(=O)c1cn(CC(=O)Nc2cccc(F)c2)nn1 | -28.09 | – |
| COCc1ccc(C(=O)N2CCC(Oc3ccccc3)(C(=O)O)CC2)o1 | – | 0.5821 |
| N#Cc1ccc(CN2CCNC(=O)C2c2cccs2)cc1 (configuration not stated) | – | 7.265 |
| Cn1nc2c(cc1=O)CN(c1nc3ccccc3s1)CC2 | – | -0.5196 |
| OCCOc1ccc(NCc2cccnc2)cn1 | – | 0.5408 |
| CN(CC(=O)N1CCOCC1)Cc1cc(Br)cs1 | 6.245 | – |

| Compound | Percent Effect (50 µM) [%] | Percent Effect (10 µM) [%] |
| --- | --- | --- |
| Cc1n[nH]cc1CNCc1nccs1 | -5.718 | – |
| CC(C)(C)NC(=O)CNC(C)(C)c1nccs1 | -6.241 | – |
| CN(C)c1nc(N)nc(CN2CCCC2c2cccs2)n1 (configuration not stated) | – | 12.16 |
| CCc1nsc(N2CC(CO)C2)n1 | 7.559 | – |
| O=C(c1cc(-c2cccs2)cs1)N1CCSCC1 | – | -31.67 |
| COCC(=O)N1C[C@@H](OCc2cccnc2)[C@H]2OCCC[C@@H]21.O=C(O)C(F)(F)F | – | 1.724 |
| CC(Nc1ccc(C#N)cn1)c1ccc2c(c1)OCO2 (configuration not stated) | 3.939 | – |
| Cc1n[nH]/c(=N\C(=O)c2csc(NC3CC3)n2)s1 | 37.81 | – |
| Cc1cc(CN2CCCC2)cc(Oc2ccc3c(c2)CC(CN)O3)c1 (configuration not stated) | – | -8.923 |
| CN(C)c1ccc(NC(=O)CCc2cccnc2)cn1 | -6.854 | – |
| Clc1ccc2nc(N3CCC(NCCCC4CCOC4)CC3)sc2c1 (configuration not stated) | – | -1.385 |
| Cn1cc([C@@H]2OCCC[C@H]2CN)cn1 | 1.285 | – |
| NCc1cccc(OCc2ccccn2)c1 | -1.325 | – |
| CCOc1ccc(NC(=O)[C@H](C)N(C)C)cc1CO | 1.908 | – |
| COC(=O)c1[nH]cc(-c2ccccc2)c1N | 60.81 | – |
| CC(NC(=O)c1ccoc1)C(=O)Nc1nccs1 (configuration not stated) | -8.907 | – |
| COc1ccccc1C1(CNc2snc(Cl)c2C#N)CCOCC1 | – | -0.2674 |
| Cc1cc(=O)cc(C(=O)NCCC(C)n2ccnc2)o1 (configuration not stated) | 85.97 | – |
| Cc1cc(C(=O)Nc2cnn(CC(F)(F)F)c2)nc(N(C)C)n1 | – | 54.34 |
| Cc1nc2ccc(C(=O)N3CC(O)C3)cc2nc1C | -4.584 | – |
| CCc1nc(C2CCCN2CC(=O)Nc2nncs2)no1 (configuration not stated) | – | 2.118 |
| Cc1nccc(C(=O)NCC(C)(C)CN(C)C)n1 | 2.804 | – |
| Cc1nn(C)c2c(=O)n(Cc3ccccc3)nnc12 | – | 61.89 |
| CCn1cc(S(=O)(=O)NCC2CCN(C3CC3)C2)cn1 (configuration not stated) | 3.955 | – |

| Compound | Percent Effect (50 µM) [%] | Percent Effect (10 µM) [%] |
| --- | --- | --- |
| CC[C@H](C)[C@H](N)C(=O)NC | -8.555 | – |
| CCOCCCNC(=O)c1cn(CC)nc1C | – | 0.2391 |
| Cc1cc(S(C)(=O)=O)c(C)c(S(=O)(=O)NC2CCCC2)c1 | – | -4.298 |
| O=C(CN1CCN(CCO)CC1)Nc1ccc(Br)cn1 | 2.183 | – |
| N#Cc1ccnc(SCC(=O)Nc2ccncc2)c1 | 98.13 | – |
| C[C@@H]1CN(C(=O)c2ccccc2C#N)C[C@]1(C)O | 10.95 | – |
| Cc1cc(C(=O)Nc2cnn(C)c2)on1 | 0.4555 | – |
| c1cc(-c2cnccn2)cc(-c2ccn(CCCN3CCCCC3)n2)c1 | – | -3.188 |
| O=C(CN1C(=O)CC2(CCCCC2)C1=O)NC1CC1 | -7.096 | – |
| Cc1cc(=O)[nH]c(-n2nc(C3CC3)cc2N)n1 | – | 28.72 |
| Cc1ccoc1C(=O)NC1CCN(Cc2ccccc2F)CC1 | – | -8.886 |
| CCOCCSc1nnnn1CC1CCCO1 (configuration not stated) | 4.057 | – |
| CN(Cc1cc2cc(F)ccc2[nH]1)c1cc(C2CCCNC2)ncn1 (configuration not stated) | – | 38.81 |
| Cc1ccc(F)cc1S(=O)(=O)N1CCN[C@H](C)C1 | -0.3006 | – |
| O=C(CCCn1cccn1)N[C@H]1C[C@@H]2OCC[C@H]12 | 16.13 | – |
| COc1ccc(C(C)Nc2nc3c(C)nn(C)c3c(=O)n2C)cc1 (configuration not stated) | – | 18.77 |
| NC(=O)NCC1CCCN1 (configuration not stated) | 26.88 | – |
| COC[C@@H]1CCC[C@]12CN(Cc1ccco1)CCO2.O=C(O)C(F)(F)F | – | -8.533 |
| CCOC(=O)C(O)c1cc(Br)c2c(c1)OCO2 (configuration not stated) | 60.1 | – |
| O=S(=O)(NCC1(O)CCOc2ccccc21)c1ccc(Cl)s1 (configuration not stated) | – | 4.661 |
| CCn1cc(CN(C)S(=O)(=O)c2ccccc2)cn1 | – | 61.21 |
| CC(O)c1c(F)cccc1-n1cncn1 (configuration not stated) | -28.05 | – |
| Cc1ccc(CN(C)C(=O)Cn2cnnn2)o1 | 88.2 | – |
| Nc1ncccc1CN1CCN(C2CCOCC2)CC1 | 4.597 | – |

| Compound | Percent Effect (50 µM) [%] | Percent Effect (10 µM) [%] |
| --- | --- | --- |
| CNS(=O)(=O)c1c[nH]cn1 | -8.669 | – |
| O=C(CSc1nnnn1Cc1cccs1)NC1CC1 | -25.88 | – |
| COc1ccc2[nH]cc(-c3ccnc(N4CCC(C)CC4)n3)c2c1 | – | 11.49 |
| COCCc1noc(C2CCN(CC(N)=O)CC2)n1 | 1.681 | – |
| CC(C)c1ccc(S(=O)(=O)C(C)C(N)=O)cc1 (configuration not stated) | -3.645 | – |
| CC(C)C(=O)Nc1cccc(CN)c1 | -3.402 | – |
| NC(=O)C1CCCN1C(=O)C1CCNCC1 (configuration not stated) | -2.32 | – |
| NCC(=O)c1ccncc1 | -6.113 | – |
| Cn1cc(CN2C[C@@H]3COC[C@@H](C(=O)N4CCCCO4)[C@@H]3C2)cn1.O=C(O)C(F)(F)F.O=C(O)C(F)(F)F | – | 0.4992 |
| CNC(=O)C1CNC1 | 0.513 | – |
| O=C(CC1CC1)N1CCC2(CC1)CN(c1cccnc1)C(=O)CO2.O=C(O)C(F)(F)F | – | -21.74 |
| CC(N)c1ccccc1N1CCOCC1 (configuration not stated) | 0.1688 | – |
| COCCNC(=O)NC(C)CCc1ccc(O)cc1 (configuration not stated) | -3.348 | – |
| Cc1nc(CNC(=O)N(C)Cc2ccncc2)cs1 | -10.17 | – |
| CCN(CC)c1nc(Nc2cccc(C(C)O)c2)nc2ccccc12 (configuration not stated) | – | 95.47 |
| NS(=O)(=O)CCNC(=O)c1ccc(-c2cccs2)s1 | 1.485 | – |
| CCC(=O)NC1CCCN(Cc2noc(C)n2)C1 (configuration not stated) | 11.52 | – |
| NCCOCC1CCCO1 (configuration not stated) | -7.088 | – |
| Cc1noc(C)c1CCCNC(=O)Nc1ccc2c(c1)CC(=O)N2 | – | -25.73 |
| Cc1cccc(C2CCCN2)n1 (configuration not stated) | -3.572 | – |
| COc1ccc(N2Cc3nc(N)ncc3C2=O)cc1 | – | 9.612 |
| O=c1cc(CN2CCOCC2)nc2sccn12 | 2.592 | – |
| Cc1cc(C)nc(NC(=O)C(C)C)n1 | 3.231 | – |
| O=C(NCc1cn2ccccc2n1)c1ccc(=O)oc1 | -17.09 | – |

| Compound | Percent Effect (50 µM) [%] | Percent Effect (10 µM) [%] |
| --- | --- | --- |
| CN1CCCC1CCSCC(=O)Nc1ccccn1 (configuration not stated) | 5.261 | – |
| Cc1nc(NCc2cccnc2)c2c(n1)c(C)nn2C | – | -7.547 |
| NC1CCN(C(=O)C2CCCC2)C1 (configuration not stated) | 2.86 | – |
| OCCNCCNCc1ccc(-c2cccc(Cl)c2)o1 | 71.47 | – |
| Cc1ccc(CNCCN2CCOCC2)s1 | -0.4782 | – |
| CC(C)NC(=O)C1CN(C(=O)CCc2ccccc2)CC12CCOCC2 (configuration not stated) | – | 56.76 |
| Cn1nccc1NC(=O)N1CCOCC1C1CC1 (configuration not stated) | -2.135 | – |
| CC(CCN)CCO (configuration not stated) | 29.53 | – |
| CC(C)(C)OC(=O)NCC1CC(C(N)=O)=NO1 (configuration not stated) | 54.53 | – |
| CCNc1ncc2c(n1)CN(c1cccc(OC)c1)C2=O | – | 76.16 |
| CNC(=O)CSCc1ccc2ccccc2n1 | 15.55 | – |
| CCCc1cc(=O)[nH]c(-n2nc(C3CC3)cc2N)n1 | – | 94.33 |
| Cn1cc(CN2CCn3cc(Cn4cccn4)nc3C2)cn1.O=C(O)C(F)(F)F | – | 96.45 |
| NC(=O)COC(=O)c1cc(Cl)cc(C(F)(F)F)c1 | -16.81 | – |
| CCCc1nc2c(c(C)c(C)n2Cc2ccccn2)c(N)c1CC | – | 74.72 |
| CN(CC1CCOCC1)C(=O)c1ccc(CN)cc1 | 0.3864 | – |
| NC(=O)CC1CCCCN1c1ccc(C(F)(F)F)cn1 (configuration not stated) | -10.18 | – |
| CN(Cc1cc(C#N)cs1)Cc1nccn1C | -7.444 | – |
| c1ccc(C2=NOC3(CCN(Cc4c[nH]c5ccccc45)CC3)C2)cc1 | – | 73.52 |
| CC(C)C1=NOC2(CCN(Cc3c[nH]c4ccccc34)CC2)C1 | – | 33.52 |
| COCCn1cc(CNC(=O)NCC(F)F)cn1 | -9.663 | – |
